SMILES strings stand for the structures. Inconclusive results are not listed. Some compounds were tested as several samples or in several runs, with calls that do not always agree. Calls of active or inactive are those of the source. Unless noted, calls come from the whole dose curve.

A short description of assay [1]: Nuclear factor erythroid 2-related factor 2/antioxidant responsive element (Nrf2/ARE) small molecule agonists: qHTS cell viability counter screen in human keratinocytes (AID 1919968; active = well fitted curve in the direction sought with a large enough effect in the repeat runs; an effect the other way counts as inactive or inconclusive; note: nearly all actives have a fitted effect of over 55% in size; note: potency is the fitted concentration of half-maximal effect). In a few lines: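 Cells of the KeratinoSens line were plated at 1,500 per well and left for 5 h before compound transfer from DMSO stocks. After a 23 h incubation (37 C, 5% CO2), CellTiter-Fluor was added. Signal was taken as fluorescence intensity 1 h later.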

The target in assay [2] is Gonadotropin-releasing hormone receptor (Homo sapiens) (UniProt P30968). Briefly: Human gonadotropin-releasing hormone receptor (GnRHR) small molecule agonists, calcium flux assay in GnRHR-HEK293 cells (AID 1920063). Note: nearly all actives have a fitted effect of over 35% in size. An outline of the steps:
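Compounds dissolved in DMSO are pin-transferred onto dye-loaded GnRHR-HEK293 cells, which were seeded 18 h before at 37 C/5% CO2. Calcium signal is read as fluorescence intensity at 1 s intervals for 3 min.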

Assay [3] deals with KiSS-1 receptor (Homo sapiens) (UniProt Q969F8). The assay can be described thus: Human kisspeptin (KISS1R) small molecule agonists, calcium flux assay in KISS1R-HEK293 cells (AID 1920064; active = well fitted curve in the direction sought with a large enough effect in the repeat runs; an effect the other way counts as inactive or inconclusive). An outline of the steps: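 Cell line: HEK293, stable human KISS1R. Dye loading 1 h at 37 C after 18 h culture. Read: kinetic fluorescence, 480/540 nm, 3 min at 1 s intervals.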
Chain of KiSS-1 receptor (Homo sapiens) (Q969F8 whole entry, looked up): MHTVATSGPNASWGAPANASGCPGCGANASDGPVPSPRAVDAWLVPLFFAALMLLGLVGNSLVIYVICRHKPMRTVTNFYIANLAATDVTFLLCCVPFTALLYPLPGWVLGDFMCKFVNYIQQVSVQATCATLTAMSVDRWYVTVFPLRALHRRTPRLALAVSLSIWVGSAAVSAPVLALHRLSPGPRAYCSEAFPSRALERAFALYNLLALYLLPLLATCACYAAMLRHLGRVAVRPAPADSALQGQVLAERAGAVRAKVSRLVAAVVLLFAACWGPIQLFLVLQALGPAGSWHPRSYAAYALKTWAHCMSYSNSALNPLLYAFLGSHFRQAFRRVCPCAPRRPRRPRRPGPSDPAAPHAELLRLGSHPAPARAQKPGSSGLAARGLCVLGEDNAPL
(In general: Calcium assays in cells follow changes in intracellular calcium, usually with a dye or a luminescent sensor.)

Assay [4] in a line: G protein-coupled receptor (GPCR) small molecule agonists, calcium flux assay: HEK293 wild type cell line counter screen (AID 1920065). In a few lines: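 Tox21 10K compounds, 15 concentrations each in triplicate, pin-transferred in DMSO onto dye-loaded cells; kinetic read at 480/540 nm for 3 min, 1 s intervals.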
The nature of assay [5]: p53 small molecule agonists, cell-based qHTS assay with human liver microsomes (AID 1963577). In a few lines:
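p53RE-bla cells, 4,000/well, compound added after 5 h, with human liver microsomes 0.5 mg/mL and NADPH 0.5 mg/mL final; 16 h at 37 C, then LiveBLAzer 2 h RT, fluorescence.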

Assay [6] is described as follows: p53 small molecule agonists, cell-based qHTS assay with rat liver microsomes (AID 1963578). In a few lines: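 p53RE-bla cells, 4,000/well, pre-incubated 5 h, then given compounds plus rat liver microsomes (0.5 mg/mL final) and NADPH (0.5 mg/mL final). Incubation 16 h at 37 C; beta-lactamase reporter read by LiveBLAzer fluorescence after 2 h at room temperature.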
A general note: In qHTS, concentration-response curves come from the screen itself.

Assay [7] in a line: p53 small molecule agonists, cell-based qHTS assay with human liver microsomes: qHTS cell viability counter screen (AID 1963579). Note: nearly all actives have a fitted effect of over 45% in size. An outline of the steps: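 p53RE-bla cells, 4,000/well, dosed 5 hours after plating, with human liver microsomes (0.5 mg/mL final) plus NADPH (0.5 mg/mL final), 16 hours at 37 C. Viability read as CellTiter-Glo luminescence after 30 min at room temperature.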

The nature of assay [8]: p53 small molecule agonists, cell-based qHTS assay with rat liver microsomes: qHTS cell viability counter screen (AID 1963580). Note: nearly all actives have a fitted effect of over 45% in size. Note: potency is the fitted concentration of half-maximal effect. An outline of the steps: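 Counter screen for cytotoxicity under metabolic activation: rat liver microsomes and NADPH, 0.5 mg/mL final each, added with compounds to p53RE-bla HCT-116 cells; 16 h at 37 C, then ATP luminescence read.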
The nature of assay [9]: cAMP Responsive Elements (CRE) small molecule agonists, cell-based qHTS assay (AID 1963590). An outline of the steps:
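HEK 293T cells stably bearing CRE-bla were plated at 2,000 cells per well and rested 18 h. Compounds, positive controls or DMSO were added for 3 h at 37 C. LiveBLAzer B/G substrate was then loaded for 2 h at room temperature.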

Assay [10] in a line: cAMP Responsive Elements (CRE) small molecule antagonists, cell-based qHTS assay (AID 1963591; active = well fitted inhibition curve with a large enough effect in the signal ratio in the repeat runs, not every such curve was filed as active; the % refers to the signal ratio). An outline of the steps: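 First, CRE-bla HEK293T cells settled 18 h at 37 C. Next, compound and 0.25 uM final NKH477 were applied for 3 h. Last, LiveBLAzer B/G substrate was loaded for 2 h at room temperature.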
Assay [11] has as its target Beta-2 adrenergic receptor (Homo sapiens) (UniProt P07550). Briefly: Adrenergic beta2 receptor (ADRB2) small molecule antagonists, cell-based qHTS assay (AID 1963592). Note: series mostly up to about 92 µM; nearly all actives have a fitted effect of over 50% in size. In a few lines: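 Assay format: CHO-ADRB2 cells, 18-20hr seeding at 37C/5% CO2, then compound plus 1nM isoproterenol agonist mix for 0.5hr RT. Homogeneous time-resolved fluorescence cAMP detection after 1hr, expressed as 665/615 nm ratio.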

Assay [12] has the same target. The assay can be described thus: Adrenergic beta2 receptor (ADRB2) small molecule agonists, cell-based qHTS assay (AID 1963593).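 Note: CHO cells stably overexpressing human ADRB2.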 In a few lines:
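CHO cells stably over-expressing ADRB2 were plated overnight at 37C, then dosed with compounds plus a stimulation mix containing 100uM IBMX and 25uM Ro-20-1724 for 0.5hr at room temperature. cAMP was measured by HTRF competition, 1hr.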

Assay [13] concerns the target D(2) dopamine receptor (Homo sapiens) (UniProt P14416). Briefly: Dopamine D2 receptor (DRD2) small molecule agonists, cell-based qHTS assay (AID 1963594). Note: nearly all actives have a fitted effect of over 35% in size. In a few lines: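 HEK293 cells stably expressing DRD2 were cultured 24 h at 37 C, then given Ro20-1724 (0.1 mM final) and compounds for 10 min at room temperature. NKH477 (200nM) was then added for 30 min. cAMP was read by HTRF.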

For assay [14] the target is unchanged. Briefly: Dopamine D2 receptor (DRD2) small molecule antagonists, cell-based qHTS assay (AID 1963595; active = well fitted inhibition curve with a large enough effect in the signal ratio in the repeat runs, with a control signal flat; the % refers to the signal ratio). In a few lines:
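Stable D2 receptor HEK293 line, 24 h after seeding. Compound preincubated 10 min, then quinpirole (12 nM) with forskolin analogue NKH477 (200 nM), 30 min, room temperature. Detection by time-resolved FRET of cAMP.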

A short description of assay [15]: p53 small molecule agonists, cell-based qHTS assay: qHTS cell viability counter screen (AID 1963581). Note: nearly all actives have a fitted effect of over 45% in size. An outline of the steps: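 ATP content measured by luminescence in HCT-116 p53RE-bla cells treated 16 h at 37 C, same wells as the reporter screen.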
The target of assay [16] is 5-hydroxytryptamine receptor 2A (Homo sapiens) (UniProt P28223). Briefly: 5-hydroxytryptamine receptor 2A (HTR2A) small molecule agonists, cell-based qHTS assay (AID 1963587). Note: nearly all actives have a fitted effect of over 30% in size. An outline of the steps: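 HTR2A-CHO cells, plated 18 h at 37 C/5% CO2, dye-loaded 1 h at 37 C; compounds in DMSO added by pin tool (agonist mode). Intracellular calcium flux read as kinetic fluorescence on FDSS over 2 min at 1 s intervals.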
Chain of 5-hydroxytryptamine receptor 2A (Homo sapiens) (P28223 whole entry, looked up): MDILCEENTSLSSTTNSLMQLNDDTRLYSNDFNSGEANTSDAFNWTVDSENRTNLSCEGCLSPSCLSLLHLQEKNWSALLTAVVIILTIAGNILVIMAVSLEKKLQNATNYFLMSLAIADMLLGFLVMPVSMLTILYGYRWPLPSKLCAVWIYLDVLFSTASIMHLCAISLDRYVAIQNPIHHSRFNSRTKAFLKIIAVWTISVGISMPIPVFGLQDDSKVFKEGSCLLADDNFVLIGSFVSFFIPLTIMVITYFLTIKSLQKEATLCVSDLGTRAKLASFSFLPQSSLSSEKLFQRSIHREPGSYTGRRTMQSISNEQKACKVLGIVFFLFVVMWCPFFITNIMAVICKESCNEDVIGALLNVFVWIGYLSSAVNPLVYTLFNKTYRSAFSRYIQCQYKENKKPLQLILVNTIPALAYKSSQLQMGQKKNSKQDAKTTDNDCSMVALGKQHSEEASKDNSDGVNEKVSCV

The target in assay [17] is Muscarinic acetylcholine receptor M1 (Homo sapiens) (UniProt P11229). The assay can be described thus: Cholinergic receptor muscarinic 1 (CHRM1) small molecule antagonists, cell-based qHTS assay (AID 1963588). Note: nearly all actives have a fitted effect of over 40% in size. In a few lines: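 Compounds were tested at 15 concentrations in three independent runs. Dye-loaded CHRM1-CHO cells were exposed 5 min at room temperature before stimulation by acetylcholine added at 50nM. Intracellular calcium was read kinetically on FDSS for 3 min.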
Chain of Muscarinic acetylcholine receptor M1 (Homo sapiens) (P11229 whole entry, looked up): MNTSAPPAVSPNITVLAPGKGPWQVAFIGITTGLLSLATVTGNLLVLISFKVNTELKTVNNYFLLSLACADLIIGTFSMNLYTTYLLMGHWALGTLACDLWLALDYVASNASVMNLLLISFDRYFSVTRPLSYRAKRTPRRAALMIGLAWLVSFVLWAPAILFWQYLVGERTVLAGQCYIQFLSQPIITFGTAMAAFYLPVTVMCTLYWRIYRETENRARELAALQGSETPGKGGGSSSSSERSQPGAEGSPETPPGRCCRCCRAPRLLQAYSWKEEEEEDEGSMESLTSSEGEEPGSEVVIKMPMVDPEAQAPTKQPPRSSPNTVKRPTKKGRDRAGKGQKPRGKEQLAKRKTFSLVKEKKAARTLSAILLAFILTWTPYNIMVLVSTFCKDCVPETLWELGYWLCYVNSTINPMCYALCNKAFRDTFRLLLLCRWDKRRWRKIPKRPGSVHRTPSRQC

Assay [18] has the same target. The assay can be described thus: Cholinergic receptor muscarinic 1 (CHRM1) small molecule agonists, cell-based qHTS assay (AID 1963589). Note: nearly all actives have a fitted effect of over 35% in size. An outline of the steps:
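Homogeneous fluorescence calcium flux, agonist mode. Human M1-expressing CHO cells; compound dosed at 15 concentrations, three independent runs; signal sampled every 1 sec.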

Assay [19] has as its target 5-hydroxytryptamine receptor 2A (Homo sapiens) (UniProt P28223). Briefly: 5-hydroxytryptamine receptor 2A (HTR2A) small molecule antagonists, cell-based qHTS assay (AID 1963586). Note: nearly all actives have a fitted effect of over 45% in size. In a few lines:
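CHO cells stably expressing human HTR2A were plated for 18 h at 37 C, then loaded with calcium dye for 1 h. Compounds were preincubated 5 min at room temperature before DOI (4 nM solution) was added. Kinetic fluorescence was read for 3 min.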

Assay [20] is described as follows: p53 small molecule agonists, cell-based qHTS assay (AID 1963582; active = well fitted activation curve with a large enough effect in the signal ratio in the repeat runs, not every such curve was filed as active; the % refers to the signal ratio). In a few lines: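 16 h compound exposure (37 C) of p53 response element–bla cells, preceded by 5 h recovery at 37 C/5% CO2; read-out via LiveBLAzer B/G FRET substrate, 2 h RT, fluorescence intensity.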

Chain of D(2) dopamine receptor (Homo sapiens) (P14416 whole entry, looked up): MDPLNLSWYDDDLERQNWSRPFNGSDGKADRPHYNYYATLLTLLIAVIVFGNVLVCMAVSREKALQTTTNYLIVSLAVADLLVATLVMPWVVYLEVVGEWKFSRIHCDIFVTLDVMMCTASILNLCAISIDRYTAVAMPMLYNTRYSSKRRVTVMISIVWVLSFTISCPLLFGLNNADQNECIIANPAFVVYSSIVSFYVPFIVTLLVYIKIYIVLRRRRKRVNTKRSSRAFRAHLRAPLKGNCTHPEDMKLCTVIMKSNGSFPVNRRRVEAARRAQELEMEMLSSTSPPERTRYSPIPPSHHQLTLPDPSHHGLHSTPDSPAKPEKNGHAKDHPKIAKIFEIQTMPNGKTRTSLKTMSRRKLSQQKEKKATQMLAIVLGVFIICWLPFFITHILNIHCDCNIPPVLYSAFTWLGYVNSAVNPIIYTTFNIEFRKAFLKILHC
Chain of Gonadotropin-releasing hormone receptor (Homo sapiens) (P30968 whole entry, looked up): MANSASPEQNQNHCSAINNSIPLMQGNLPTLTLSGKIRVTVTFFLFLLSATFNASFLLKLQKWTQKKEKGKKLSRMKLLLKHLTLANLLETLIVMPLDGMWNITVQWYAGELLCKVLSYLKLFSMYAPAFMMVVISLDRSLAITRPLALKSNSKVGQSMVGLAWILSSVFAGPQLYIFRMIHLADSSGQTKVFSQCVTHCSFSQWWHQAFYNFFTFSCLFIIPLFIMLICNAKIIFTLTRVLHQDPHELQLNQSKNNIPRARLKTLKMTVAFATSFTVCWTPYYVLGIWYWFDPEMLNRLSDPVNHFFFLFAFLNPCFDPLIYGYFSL
Chain of Beta-2 adrenergic receptor (Homo sapiens) (P07550 whole entry, looked up): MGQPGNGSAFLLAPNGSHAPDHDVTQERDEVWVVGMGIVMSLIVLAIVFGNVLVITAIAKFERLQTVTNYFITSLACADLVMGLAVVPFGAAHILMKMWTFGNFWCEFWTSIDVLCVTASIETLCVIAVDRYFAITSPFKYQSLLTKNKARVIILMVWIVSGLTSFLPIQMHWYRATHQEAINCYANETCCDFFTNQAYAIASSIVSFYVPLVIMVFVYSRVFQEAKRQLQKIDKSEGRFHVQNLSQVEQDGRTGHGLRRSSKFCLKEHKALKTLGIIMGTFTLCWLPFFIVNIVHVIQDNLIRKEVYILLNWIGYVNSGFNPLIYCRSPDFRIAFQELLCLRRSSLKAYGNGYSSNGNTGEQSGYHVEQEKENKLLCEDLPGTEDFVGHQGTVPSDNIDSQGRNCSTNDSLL

On to `NNC(=O)c1ccncc1`, for which the Potency entry in assay [1], in [2], in assay [3], in [4], in [5] and in assay [6] was “inactive” in each case. Further, the Potency result in assay [7], in [8], in assay [9], in assay [10], in assay [11] and in assay [12] was “inactive” each time. Besides, the Potency result in assay [13] and in assay [14] was “inactive” throughout.
In the case of `C/C=C/C=C/C(=O)O`, the Potency result in assay [1], in assay [3], in [4], in [7], in assay [8] and in [15] was “inactive” throughout. In addition, the Potency result in assay [16], in assay [17], in assay [18], in assay [9], in [10] and in assay [11] was “inactive” in each case. Also, the Potency entry in assay [13] and in assay [14] was “inactive” each time.
Regarding `O=C(O)c1cccnc1`, the Potency entry in assay [1], in [2], in assay [3], in [4], in [9] and in [10] was “inactive” each time. The Potency entry in [11], in [12], in assay [13] and in [14] was “inactive” each time.
For `CC1(C)OC(=O)NC1=O`, the Potency result in [1], in [2], in assay [4], in assay [5], in [6] and in assay [7] was “inactive” each time. Further, the Potency entry in [8], in assay [15], in assay [19], in [16], in [17] and in assay [18] was “inactive” in each case. The Potency entry in assay [9], in assay [10], in assay [11], in assay [13] and in assay [14] was “inactive” in each case.
In the case of `COc1cc(O)c(C(=O)c2ccccc2)cc1S(=O)(=O)O`, the Potency entry in assay [1], in assay [2], in assay [4], in [8], in assay [15] and in assay [19] was “inactive” in each case. Besides, the Potency result in assay [16], in [17], in [18], in assay [9], in assay [10] and in assay [11] was “inactive” each time. Besides, the Potency entry in assay [12], in [13] and in assay [14] was “inactive” each time.
Regarding `CCCCCCCCCC(=O)OC`, the Potency result in assay [1], in [2], in [3], in assay [4], in assay [7] and in [8] was “inactive” throughout. The Potency entry in [15], in assay [19], in assay [16], in assay [17], in assay [18] and in assay [9] was “inactive” each time. Further, the Potency entry in assay [10], in [11], in [12], in [13] and in assay [14] was “inactive” throughout.
On to `O=C(c1ccccc1)c1ccc(O)c(O)c1O`, for which the Potency entry in assay [1], in assay [2], in assay [3], in assay [4], in [5] and in assay [6] was “inactive” each time. Besides, the Potency result in assay [7], in [8], in assay [15], in assay [19], in assay [16] and in [17] was “inactive” throughout. For the same molecule, the Potency entry in assay [18], in assay [10], in assay [11], in assay [12], in [13] and in [14] was “inactive” each time.
As to `C/C=C/c1ccc(O)c(OC)c1`, the Potency entry in assay [1], in assay [2], in assay [3], in assay [4], in assay [5] and in assay [7] was “inactive” in each case. Further, the Potency entry in assay [8], in assay [15], in assay [20], in assay [9], in assay [10] and in assay [11] was “inactive” throughout. The Potency entry in assay [12], in [13] and in assay [14] was “inactive” each time.
In the case of `C=C(C)C(=O)O[C@H]1C[C@@H]2CC[C@@]1(C)C2(C)C`, the Potency is 1.21 µM (active) and inactive in [1]; 7.21 µM (active) and inactive in assay [8]. Besides, the Potency entry in assay [2], in [3], in assay [4], in assay [5], in assay [7] and in assay [15] was “inactive” each time. In addition, the Potency result in [20], in [19], in assay [17], in assay [18], in [9] and in assay [10] was “inactive” each time. In addition, the Potency result in assay [11], in assay [12], in [13] and in [14] was “inactive” in each case.

(Values after PubChem BioAssay (Tox21).)
